The full ranking holds about 8,300 sequences; the median of “log2 fold change of degron read counts, EGFP-low vs EGFP+ sorted cells (limma voom), compound-induced degradation” is about -1.1, and the highest 2% start at about 3.2. Shown is part of a subset that was picked to be rich in the highest values.
T1: CRBN, Q96SW2
T1 chain: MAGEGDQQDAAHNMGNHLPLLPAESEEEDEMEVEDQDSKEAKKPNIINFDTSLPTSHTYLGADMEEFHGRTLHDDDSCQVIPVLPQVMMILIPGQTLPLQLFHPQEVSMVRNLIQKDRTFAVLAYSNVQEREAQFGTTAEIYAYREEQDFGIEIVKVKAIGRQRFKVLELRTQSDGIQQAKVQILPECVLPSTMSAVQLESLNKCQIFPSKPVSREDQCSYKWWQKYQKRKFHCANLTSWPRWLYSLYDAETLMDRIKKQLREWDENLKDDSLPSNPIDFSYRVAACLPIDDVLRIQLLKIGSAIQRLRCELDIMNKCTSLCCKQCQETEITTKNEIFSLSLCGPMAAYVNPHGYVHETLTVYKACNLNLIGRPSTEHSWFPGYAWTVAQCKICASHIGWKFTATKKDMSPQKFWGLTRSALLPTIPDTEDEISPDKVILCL

B1: 46F_47L_49E_50Q_52G_53A_54M_55F_67L_, Q9UKT9 (peptide)
chain: FLCEQCGAMFTQKGNLLRHIKL
B2: 46F_47E_49D_50I_52G_53A_54I_55F_67L_, Q9UKT9 (peptide)
chain: FECDICGAIFTQKGNLLRHIKL
B3: 46F_47Q_49N_50Q_52G_53A_54F_55F_67L_, Q9UKT9 (peptide)
chain: FQCNQCGAFFTQKGNLLRHIKL
B4: 46F_47I_49E_50Q_52G_53A_54N_55F_67L_, Q9UKT9 (peptide)
chain: FICEQCGANFTQKGNLLRHIKL
B5: 46F_47R_49N_50I_52G_53A_54S_55F_67L_, Q9UKT9 (peptide)
chain: FRCNICGASFTQKGNLLRHIKL
B6: 46F_47L_49D_50I_52G_53A_54R_55F_67L_, Q9UKT9 (peptide)
chain: FLCDICGARFTQKGNLLRHIKL
B7: 46F_47T_49D_50I_52G_53A_54R_55F_67L_, Q9UKT9 (peptide)
chain: FTCDICGARFTQKGNLLRHIKL
B8: 46F_47D_49D_50I_52G_53A_54R_55F_67L_, Q9UKT9 (peptide)
chain: FDCDICGARFTQKGNLLRHIKL
B9: 46F_47V_49D_50I_52G_53A_54R_55F_67L_, Q9UKT9 (peptide)
chain: FVCDICGARFTQKGNLLRHIKL
B10: 46F_47W_49D_50I_52G_53A_54R_55F_67L_, Q9UKT9 (peptide)
chain: FWCDICGARFTQKGNLLRHIKL
B11: 46F_47F_49D_50I_52G_53A_54R_55F_67L_, Q9UKT9 (peptide)
chain: FFCDICGARFTQKGNLLRHIKL
B12: 46F_47R_49D_50I_52G_53A_54R_55F_67L_, Q9UKT9 (peptide)
chain: FRCDICGARFTQKGNLLRHIKL
B13: 46F_47G_49D_50I_52G_53A_54R_55F_67L_, Q9UKT9 (peptide)
chain: FGCDICGARFTQKGNLLRHIKL
B14: 46F_47A_49D_50I_52G_53A_54R_55F_67L_, Q9UKT9 (peptide)
chain: FACDICGARFTQKGNLLRHIKL
B15: 46F_47C_49D_50I_52G_53A_54R_55F_67L_, Q9UKT9 (peptide)
chain: FCCDICGARFTQKGNLLRHIKL
B16: 46F_47Q_49D_50I_52G_53A_54R_55F_67L_, Q9UKT9 (peptide)
chain: FQCDICGARFTQKGNLLRHIKL
B17: 46F_47Y_49D_50I_52G_53A_54R_55F_67L_, Q9UKT9 (peptide)
chain: FYCDICGARFTQKGNLLRHIKL
B18: 46F_47G_49D_50V_52G_53A_54L_55F_67L_, Q9UKT9 (peptide)
chain: FGCDVCGALFTQKGNLLRHIKL
B19: 46F_47L_49N_50Q_52G_53R_54H_55F_67L_, Q9UKT9 (peptide)
chain: FLCNQCGRHFTQKGNLLRHIKL
B20: 46F_47S_49N_50V_52G_53A_54Y_55F_67L_, Q9UKT9 (peptide)
chain: FSCNVCGAYFTQKGNLLRHIKL
B21: 46F_47A_49N_50Q_52G_53R_54G_55F_67L_, Q9UKT9 (peptide)
chain: FACNQCGRGFTQKGNLLRHIKL
B22: 46F_47E_49N_50Q_52G_53A_54T_55F_67L_, Q9UKT9 (peptide)
chain: FECNQCGATFTQKGNLLRHIKL
B23: 46F_47I_49D_50Q_52G_53A_54R_55F_67L_, Q9UKT9 (peptide)
chain: FICDQCGARFTQKGNLLRHIKL
B24: 46F_47S_49P_50I_52G_53A_54W_55F_67L_, Q9UKT9 (peptide)
chain: FSCPICGAWFTQKGNLLRHIKL
B25: 46F_47V_49N_50Q_52G_53A_54D_55F_67L_, Q9UKT9 (peptide)
chain: FVCNQCGADFTQKGNLLRHIKL
B26: 46F_47R_49E_50I_52G_53R_54R_55F_67L_, Q9UKT9 (peptide)
chain: FRCEICGRRFTQKGNLLRHIKL
B27: 46F_47S_49D_50Q_52G_53A_54E_55F_67L_, Q9UKT9 (peptide)
chain: FSCDQCGAEFTQKGNLLRHIKL
B28: 46F_47C_49P_50I_52G_53R_54C_55F_67L_, Q9UKT9 (peptide)
chain: FCCPICGRCFTQKGNLLRHIKL

Target: T1, CRBN, Q96SW2
Experiment: log2 fold change of degron read counts, EGFP-low vs EGFP+ sorted cells (limma voom), compound-induced degradation; higher = more compound-induced degradation of the degron-EGFP fusion; degrons are variants of IKZF1/3 zinc finger 2; compound dose not given here
Conditions: Jurkat, 18 h
[1] = compound: compound 19 (5-tert-butyl-thalidomide)
[2] = compound: compound 22 (5-morpholino-thalidomide)
[3] = compound: compound 33 (diphenyl IMiD analogue)
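Further: pooled lentiviral library of zinc finger degron-EGFP fusions in mCherry-positive Jurkat cells, FACS-sorted after compound exposure, with degron abundance counted by next-generation sequencing.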

| Sequence | log2 fold change of degron read counts [1] | log2 fold change of degron read counts [2] | log2 fold change of degron read counts [3] | log2 fold change of degron read counts (compound: thalidomide) |
| --- | --- | --- | --- | --- |
| B1 | -2.2 | -2.48 | -0.823 | -1.31 |
| B2 | -1.92 | -1.75 | -0.965 | 0.171 |
| B3 | -2.56 | -2.44 | -1.62 | -1.28 |
| B4 | -2.09 | -0.316 | 0.362 | 0.322 |
| B5 | 0.331 | 0.291 | 0.894 | 0.839 |
| B6 | -0.594 | -2.06 | -0.802 | 0.425 |
| B7 | 1.44 | 2.55 | 0.655 | 1.76 |
| B8 | 1.85 | 0.0154 | -1.13 | -0.0241 |
| B9 | 0.23 | 1.75 | -0.304 | 1.47 |
| B10 | 3.15 | 3.82 | 0.741 | 0.265 |
| B11 | 3.58 | 3.35 | 0.994 | 0.0481 |
| B12 | -1.84 | -2.03 | -1.21 | -0.575 |
| B13 | 2.15 | 0.817 | -1.24 | 0.195 |
| B14 | 3.46 | 1.91 | -1.69 | -0.979 |
| B15 | 2.34 | 2.23 | 0.356 | 1.57 |
| B16 | -1.01 | 1.3 | 0.0735 | 3.03 |
| B17 | 3.31 | 3.35 | 0.716 | -0.312 |
| B18 | -0.285 | -1.26 | 0.277 | -1.67 |
| B19 | -2.4 | -2.59 | -2.64 | -2 |
| B20 | -0.837 | -0.921 | 0.627 | -0.674 |
| B21 | -2.53 | -2.62 | -2.49 | -2.4 |
| B22 | -2.51 | -3.02 | -2.92 | -1.69 |
| B23 | -2.79 | -0.912 | -0.818 | -1.23 |
| B24 | 0.603 | -0.272 | 0.788 | -0.152 |
| B25 | -3.46 | -3.35 | -3.82 | -2.79 |
| B26 | -2.67 | -2.2 | -1.21 | -0.634 |
| B27 | -2.57 | -3.41 | -1.87 | -2.94 |
| B28 | -0.609 | -0.825 | 0.868 | 0.188 |

From the supplement of paper PMC12645437, “Orthogonal IMiD-Degron Pairs Induce Selective Protein Degradation in Cells” (ACS Chemical Biology, 2025)
